Potency and viability (% of DMSO control) data for 24 compounds are collected here from PubChem BioAssay (NCATS).

Results filed as inconclusive are left out. Active and inactive are the calls of the source. Calls come from the whole dose curve; as a rule, active = well fitted cell-killing curve with a large enough effect; inconclusive = small, poorly fitted or top-dose-only effect, or effect the other way; inactive = no such curve, though single readings can be large or run the other way.

A short description of test [1]: Quantitative High-Throughput drug screen in 47 multiple myeloma cell lines against the NCATS MIPE library collection: U266_ATCC cell viability assay (AID 1919864). Note: nearly all actives have a fitted effect of over 35% in size. The method, boiled down:
(§1)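 Cells were exposed to library compounds for 48 hours, after which ATP was measured by CellTiter-Glo. Signal was taken as median relative luminescence units.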

Test [2] is described as follows: Quantitative High-Throughput drug screen in 47 multiple myeloma cell lines against the NCATS MIPE library collection: XG1_PLB cell viability assay (AID 1919866). Note: nearly all actives have a fitted effect of over 35% in size. The method, boiled down: as §1
Test [3] is described as follows: Quantitative High-Throughput drug screen in 47 multiple myeloma cell lines against the NCATS MIPE library collection: UTMC2_PLB cell viability assay (AID 1919868). Note: nearly all actives have a fitted effect of over 55% in size. Conditions: CellTiter-Glo ATP luminescence, 48 h; viability (% of DMSO control): at 45.8 µM (top of the series). The method, boiled down: as §1
In general terms: In ATP-based viability assays light output follows the ATP content of the culture.

Test [4] is described as follows: Quantitative High-Throughput drug screen in 47 multiple myeloma cell lines against the NCATS MIPE library collection: PE2_PLB cell viability assay (AID 1919869). Note: nearly all actives have a fitted effect of over 35% in size. The method, boiled down: as §1
Test [5] can be described thus: Quantitative High-Throughput drug screen in 47 multiple myeloma cell lines against the NCATS MIPE library collection: PCM6_Riken cell viability assay (AID 1919870). Note: nearly all actives have a fitted effect of over 30% in size. The method, boiled down: as §1
Test [6] in a line: Quantitative High-Throughput drug screen in 47 multiple myeloma cell lines against the NCATS MIPE library collection: RPMI8226_ATCC cell viability assay (AID 1919871). Note: nearly all actives have a fitted effect of over 30% in size. In a few lines: as §1
Test [7] is described as follows: Quantitative High-Throughput drug screen in 47 multiple myeloma cell lines against the NCATS MIPE library collection: OPM2_DSMZ cell viability assay (AID 1919872). Note: nearly all actives have a fitted effect of over 30% in size. In a few lines:
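Myeloma cell lines, 500 cells per well, exposed to MIPE 4.0 library compounds for 48 h at 37C, 5% CO2. Viability from ATP by CellTiter-Glo luminescence; normalised to DMSO (100%) and media-only (0%) wells.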

Test [8] can be described thus: Quantitative High-Throughput drug screen in 47 multiple myeloma cell lines against the NCATS MIPE library collection: KMS11_JCRBsus cell viability assay (AID 1919873). Note: nearly all actives have a fitted effect of over 50% in size. In a few lines: as §1
Test [9] can be described thus: Quantitative High-Throughput drug screen in 47 multiple myeloma cell lines against the NCATS MIPE library collection: XG6_PLB cell viability assay (AID 1919865). Note: nearly all actives have a fitted effect of over 40% in size. In a few lines:
as §1

A short description of test [10]: Quantitative High-Throughput drug screen in 47 multiple myeloma cell lines against the NCATS MIPE library collection: VP6_DJ cell viability assay (AID 1919867). Note: nearly all actives have a fitted effect of over 40% in size. In a few lines: as §1
Potency is the fitted concentration of half-maximal effect.

For the compound `COc1cc(C(C)C)c(Oc2cnc(NC(CO)CO)nc2N)cc1I`, the Potency is 1.48 µM (active) in [1], 7.43 µM (active) in test [4] and 3.32 µM (active) in test [6]. Besides, the Potency result in [2], in test [5], in [7] and in test [8] was “inactive” in each case. Besides, in test [3], the viability (% of DMSO control) was 201% (active).
Consider `O=C(Nc1cccc(Nc2ncc(Br)c(NCCc3cnc[nH]3)n2)c1)N1CCCC1`, for which the Potency was 590 nM (active) in test [9]; 0.372 µM (active) in test [2]; 2.64 µM (active) in test [10]; 0.662 µM (active) in test [3]; 2.96 µM (active) in test [4]; 3.32 µM (active) in [5]. The Potency in test [6] is 18.7 µM (active); in [7], 4.18 µM (active); in test [8], 8.33 µM (active).
In the case of `O=C(C=CC=Cc1ccc2c(c1)OCO2)N1CCCCC1`, the Potency result in [1], in [3], in test [4], in test [5] and in test [8] was “inactive” in each case. Further, the results for the Potency in test [10] and in [6] were 2.64 µM (active) and 3.72 µM (active), respectively.
With `O=C(CN1C(=O)C2(CCCC2)NC[C@H]1c1cc(F)cc(F)c1)Nc1ccc2c(c1)C[C@@]1(C2)C(=O)Nc2ncccc21`, the Potency entry in test [9], in [2], in test [10], in test [3], in test [5] and in test [6] was “inactive” throughout. Besides, in [8], the Potency result was “inactive”.
`CS[C@H]1SC[C@@H]2C(=O)N(C)[C@H](C(C)C)C(=O)OC[C@H](NC(=O)c3cnc4ccccc4n3)C(=O)N[C@H](C)C(=O)N(C)[C@@H]1C(=O)N(C)[C@H](C(C)C)C(=O)OC[C@H](NC(=O)c1cnc3ccccc3n1)C(=O)N[C@H](C)C(=O)N2C`: the Potency is 1 nM (active) in test [9]; 0.0074 µM (active) in [2]; 0.001 µM (active) in test [10]; 0.001 µM (active) in [3]; 0.001 µM (active) in [4]; 0.001 µM (active) in test [5]. Also, the Potency in test [6] is 0.0105 µM (active); in test [8], 0.0033 µM (active).
On to `CC(=O)N[C@H]1[C@@H]([C@H](O)[C@H](O)CO)OC(C(=O)O)=C[C@@H]1N=C(N)N`, for which the Potency result in [9], in test [2], in [10], in test [4], in test [5] and in [6] was “inactive” each time. The Potency entry in test [8] was “inactive”.
As to `COc1cc(N2CCC(C(N)=O)CC2)ccc1Nc1nc(N)c(Cl)c(Nc2ccccc2S(=O)(=O)C(C)C)n1`, the Potency in [9] was 93.5 nM (active); in test [2], 0.0935 µM (active); in test [10], 0.418 µM (active); in test [4] it was 0.418 µM (active); in [5], 0.833 µM (active).
As to `C=CC(=O)Nc1cc(NC(=O)c2ccc(C)c(NC(=O)c3ccno3)c2)cc(C(F)(F)F)c1`, the Potency is 16600 nM (active) in [9]; 14.8 µM (active) in [2]; 16.6 µM (active) in test [10]; 20.9 µM (active) in [3]; 16.6 µM (active) in test [4]; 16.6 µM (active) in test [5]. For the same compound, the results for the Potency in test [6] and in test [8] were 23.5 µM (active) and 11.8 µM (active), respectively.
On to `CC(=O)SCC(Cc1ccccc1)C(=O)NCC(=O)OCc1ccccc1` (stereo not given), for which the Potency in [9] was 1050 nM (active); in test [2], 2.96 µM (active); in test [10], 5.9 µM (active); in test [3] it was 1.32 µM (active); in test [4], 0.935 µM (active); in [5] it was 1.48 µM (active). Further, the Potency in test [7] is 5.9 µM (active).
With `CCC[C@H]1C[C@H](C(=O)N[C@@H]([C@@H]2O[C@@H](SC)[C@@H](O)[C@@H](O)[C@@H]2O)[C@H](C)Cl)N(C)C1`, the Potency entry in test [9], in test [2], in [10], in test [4], in test [5] and in [6] was “inactive” each time. Further, the Potency entry in test [7] and in test [8] was “inactive” throughout.
With `O=C(C=Cc1ccc(CN(CCO)CCc2c[nH]c3ccccc23)cc1)NO`, the Potency in test [9] was 235 nM (active); in [2], 0.166 µM (active); in [10], 0.059 µM (active); in test [4], 0.166 µM (active); in test [5], 0.132 µM (active); in test [6] it was 0.235 µM (active). Further, in [8], the Potency is 0.0526 µM (active).
Turning to `Nc1nc(=O)n([C@H]2CSC(CO)O2)cc1F` (stereo not given in full), the Potency entry in test [9], in test [2], in test [10], in test [4], in test [5] and in [6] was “inactive” throughout.
In the case of `Cc1cnc(NC(=O)Nc2cc(Br)c(C)cc2OC[C@@H]2CNCCO2)cn1`, the Potency was 743 nM (active) in test [9]; 1.66 µM (active) in [2]; 4.69 µM (active) in test [10]; 1.48 µM (active) in [3]; 1.87 µM (active) in [4]; 10.5 µM (active) in [5]. In addition, in test [8], the Potency is 5.26 µM (active).
Consider `CN1CCc2c(c3ccccc3n2Cc2ccc(C(=O)NO)cc2)C1`, for which the Potency is 8330 nM (active) in test [9]; 11.8 µM (active) in test [2]; 9.35 µM (active) in test [10]; 2.64 µM (active) in test [3]; 23.5 µM (active) in test [4]; 16.6 µM (active) in test [5]. Moreover, in test [8], the Potency was 20.9 µM (active).
As to `CC(=O)N1CCN(c2ccc(OCc3nn(C)c(C)c3-c3cccc4c(CCCOc5cccc6ccccc56)c(C(=O)O)n(Cc5cccnc5)c34)cc2)CC1`, the Potency in test [9] is 105 nM (active); in test [2], 0.235 µM (active); in test [10] it was 0.332 µM (active); in test [4], 1.66 µM (active); in test [5], 1.18 µM (active); in test [6] it was 23.5 µM (active). Further, the Potency is 23.5 µM (active) in [7] and 0.105 µM (active) in [8].
For `C=C1C[C@@]2(O)O[C@@]3(C[C@H]2C(C)C)[C@H](C)CC[C@H]13`, the Potency result in test [9], in test [2], in test [10], in test [4], in test [5] and in test [6] was “inactive” each time. In addition, the Potency result in [7] and in test [8] was “inactive” in each case.
Take `CC(C)c1cnn2c(NCc3ccccc3)cc(NCCCCCCN)nc12`: the Potency was 332 nM (active) in [9]; 0.935 µM (active) in [2]; 11.8 µM (active) in test [10]; 26.4 µM (active) in test [4]; 13.2 µM (active) in test [5]; 26.4 µM (active) in test [8].
`CC(C)(C)[N+]([O-])=Cc1ccc(S(=O)(=O)O)cc1S(=O)(=O)O`: the Potency entry in test [9], in test [2], in [10], in [4], in test [6] and in test [8] was “inactive” in each case.
For `CC(C)N(CC[C@H](c1ccccc1)c1cc(CO)ccc1O)C(C)C`, the Potency entry in test [9], in [2], in [10], in [4], in test [5] and in test [6] was “inactive” throughout. For the same compound, the Potency entry in test [7] and in test [8] was “inactive” in each case.
Turning to `OC[C@@H](O)[C@@H](O)[C@H](O)[C@@H](O)CO`, the Potency entry in test [9], in test [2], in [10], in test [4], in [5] and in [6] was “inactive” each time. In addition, the Potency result in test [7] and in test [8] was “inactive” in each case.
In the case of `O=C(Nc1ccc(Oc2ccnc3[nH]ccc23)c(F)c1)c1cccn(-c2ccc(F)cc2)c1=O`, the Potency in test [9] is 26400 nM (active); in test [2] it was 26.4 µM (active); in [10], 20.9 µM (active); in test [5], 23.5 µM (active). For the same compound, the Potency result in [4] and in test [7] was “inactive” throughout.
On to `O=C(O)C[C@H](O)C[C@H](O)C=Cc1c(C2CC2)nc2ccccc2c1-c1ccc(F)cc1`, for which the Potency is 18700 nM (active) in test [9]; 3.32 µM (active) in test [2]; 16.6 µM (active) in test [10]; 9.35 µM (active) in test [3]; 4.69 µM (active) in test [4]; 16.6 µM (active) in test [6]. The Potency in test [8] was 7.43 µM (active).
`CC1(C)[C@H](O[C@H]2O[C@H](C(=O)O)[C@@H](O)[C@H](O)[C@H]2O[C@@H]2O[C@H](C(=O)O)[C@@H](O)[C@H](O)[C@H]2O)CC[C@@]2(C)[C@H]1CC[C@]1(C)[C@H]2C(=O)C=C2[C@H]3C[C@@](C)(C(=O)O)CC[C@]3(C)CC[C@]21C`: the Potency entry in [9], in [2], in test [10], in test [4] and in [5] was “inactive” each time.
For `CCOc1cc2c(c(F)c1OCC)C(=N)N(CC(=O)c1cc(N3CCOCC3)c(OC)c(C(C)(C)C)c1)C2`, the Potency in test [9] is 9350 nM (active); in [2] it was 8.33 µM (active); in test [10] it was 9.35 µM (active); in [4], 20.9 µM (active); in test [5], 7.43 µM (active); in test [6] it was 18.7 µM (active). For the same compound, in test [8], the Potency was 7.43 µM (active).
